This is part of a sample that, as a whole, favours compounds with a hit. Of some 83,000 tested, about 20% had one in any assay.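 Cells were grown in 96-well plates and exposed to the test compound at a single concentration for 48 hours; results are reported as percent growth, with values below 10 considered active.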 A number with no mark means an inactive call. The source made the active and inactive calls.
How the values were obtained:
Experiment in all cases: NCI-60 one-dose screen, 48 h (100 = growth as untreated, 0 = no growth, -100 = all killed)
Details in all cases: 10 µM unless noted
[1] = tested on: NCI-H23 lung
[2] = tested on: NCI-H226 lung
[3] = tested on: NCI-H322M lung
[4] = tested on: HOP-62 NSCLC
[5] = tested on: NCI-H460 lung
[6] = tested on: HOP-92 NSCLC
[7] = tested on: NCI-H522 lung
[8] = tested on: A549/ATCC NSCLC
[9] = tested on: 786-0 renal
[10] = tested on: COLO 205 colon

COc1cc(C2CC(c3ccc(Nc4nc(NCCO)nc(NCCO)n4)cc3)=NN2c2cc(Cl)cc(Cl)c2)cc(OC)c1OC (stereo not given)
growth [1]: 4.73% (active) | growth [2]: 106% | growth [3]: 11.9% | growth [4]: 14.4% | growth [5]: -24.5% (active) | growth [6]: 89.9% | growth [7]: 25.1% | growth [8]: 0.449% (active) | growth [9]: -17.5% (active) | growth [10]: 35%

COc1cc(NC(=O)Nc2cnc(Nc3ccc(N4CCOCC4)cc3)nc2Oc2ccc(F)cc2)cc(OC)c1
growth [1]: 81.2% | growth [2]: 88% | growth [3]: 97.2% | growth [4]: 89.5% | growth [5]: 54.1% | growth [6]: 78.6% | growth [7]: 92.5% | growth [8]: 55.6% | growth [9]: 38.8% | growth [10]: 111%

C=C1C(=O)O[C@H]2[C@H]1CC/C(COC(=O)CCCCCCCC(=O)OC/C1=C/CC[C@@]3(C)O[C@H]3[C@H]3OC(=O)C(=C)[C@@H]3CC1)=C\CC[C@@]1(C)O[C@@H]21
growth [1]: 2.7% (active) | growth [2]: 47% | growth [3]: 84.7% | growth [4]: 79.2% | growth [5]: 61.4% | growth [6]: 17.9% | growth [7]: -71.1% (active) | growth [8]: 82.6% | growth [9]: 4.86% (active) | growth [10]: -61.6% (active)

Cc1cc(Cl)cc(CN(Cc2ccccc2)Cc2c(O)ccc3ccccc23)c1O
growth [1]: 93.6% | growth [2]: 104% | growth [3]: 95.7% | growth [4]: 92.3% | growth [5]: 104% | growth [6]: 83.7% | growth [7]: 83% | growth [8]: 98% | growth [9]: 103% | growth [10]: 115%

C#Cc1ccccc1NC(=O)c1sc2nc3c(cc2c1N)CCCCCC3
growth [1]: 53.5% | growth [2]: 83.4% | growth [3]: 82.7% | growth [4]: 76.8% | growth [5]: 33.4% | growth [6]: 67.6% | growth [7]: 72.1% | growth [8]: 51.4% | growth [9]: 17% | growth [10]: 47.4%

CC(=O)OC[C@]12CC[C@@H](c3cn(Cc4ccc(Cn5cc([C@@H]6CC[C@]7(COC(C)=O)CC[C@]8(C)[C@H](CC[C@@H]9[C@@]%10(C)CC[C@H](OC(C)=O)C(C)(C)[C@@H]%10CC[C@]98C)[C@@H]67)nn5)cc4)nn3)[C@@H]1[C@H]1CC[C@@H]3[C@@]4(C)CC[C@H](OC(C)=O)C(C)(C)[C@@H]4CC[C@@]3(C)[C@]1(C)CC2
growth [1]: 98.3% | growth [2]: 95.5% | growth [3]: 97.6% | growth [4]: 94.9% | growth [5]: 104% | growth [6]: 103% | growth [7]: 88.5% | growth [8]: 93.5% | growth [9]: 95.5% | growth [10]: 105%

O=C(/C(=C\c1c(-c2ccccc2)[nH]c2ccccc12)S(=O)(=O)c1ccccc1)c1ccccc1
growth [1]: 47.9% | growth [2]: 53.6% | growth [3]: 67.6% | growth [4]: 64.5% | growth [5]: 37.8% | growth [6]: -4.34% (active) | growth [7]: -12.2% (active) | growth [8]: 44.6% | growth [9]: 68.1% | growth [10]: 70.8%

COc1cc2c(Nc3ccc(NC(=O)Nc4ccc(Cl)c(C(F)(F)F)c4)c(Cl)c3)ncnc2cc1OCCCN1CCN(C)CC1
growth [1]: 17.2% | growth [2]: 73.9% | growth [3]: 11.3% | growth [4]: -15% (active) | growth [5]: -70.4% (active) | growth [6]: 27% | growth [7]: -60.4% (active) | growth [8]: 20.8% | growth [9]: 6.31% (active) | growth [10]: -43.2% (active)

C=C1C(=O)O[C@H]2[C@H]1CC/C(COC(=O)c1cn(C)c3ccccc13)=C\CC[C@@]1(C)O[C@@H]21
growth [1]: 22.5% | growth [2]: -36.5% (active) | growth [3]: 85.2% | growth [4]: 32.4% | growth [5]: 39.7% | growth [6]: -57.9% (active) | growth [7]: -85.1% (active) | growth [8]: 51.4% | growth [9]: -63% (active) | growth [10]: -80.4% (active)

CC[C@]12C=CCN3CC[C@@]4(c5ccc(OC)cc5N(C)[C@H]4[C@@](O)(C(=O)OC)[C@@H]1OC(=O)CCC(=O)O[C@H]1CC[C@H]4[C@@H]5CC[C@H]6CC(=O)CC[C@]6(C)[C@H]5CC[C@]14C)[C@@H]32
growth [1]: 38.5% | growth [2]: 35.4% | growth [3]: 68.3% | growth [4]: 32.7% | growth [5]: 13.8% | growth [6]: -2.92% (active) | growth [7]: 2.12% (active) | growth [8]: 13.2% | growth [9]: 30.8% | growth [10]: -22.1% (active)

C=C(C)[C@@H]1CC[C@]2(C(=O)OCCOCCOCC[P+](c3ccccc3)(c3ccccc3)c3ccccc3)CC[C@]3(C)[C@H](CC[C@@H]4[C@@]5(C)CC[C@H](OC(C)=O)C(C)(C)[C@@H]5CC[C@]43C)[C@@H]12
growth [1]: -84.6% (active) | growth [2]: -85.3% (active) | growth [3]: -93.8% (active) | growth [4]: -84.9% (active) | growth [5]: -80.5% (active) | growth [6]: -87.3% (active) | growth [7]: -75.2% (active) | growth [8]: -88.3% (active) | growth [9]: -91.6% (active) | growth [10]: -75.7% (active)

COC(=O)/C=C1\SC(=Nc2cccc(Cl)c2)N(CCc2c[nH]c3ccccc23)C1=O
growth [1]: 69.9% | growth [2]: 101% | growth [3]: 62% | growth [4]: 41.5% | growth [5]: 51.3% | growth [6]: 82.4% | growth [7]: 24.2% | growth [8]: 48% | growth [9]: 60.6% | growth [10]: 12.1%

O=C(N/N=C/C[C@@H]1[C@@H](/C=C/[C@@H](O)COc2cccc(Cl)c2)[C@H](O)C[C@@H]1O)c1ccncc1
growth [1]: 98.2% | growth [2]: 89.3% | growth [3]: 101% | growth [4]: 79.4% | growth [5]: 102% | growth [6]: 93.7% | growth [7]: 69.9% | growth [8]: 89% | growth [9]: 105% | growth [10]: 113%

CCCCC1=c2c([nH]c3ccc(OC)cc23)=NC2C=CC=NC12 (stereo not given)
growth [1]: 81.4% | growth [2]: 89.3% | growth [3]: 86.1% | growth [4]: 90.8% | growth [5]: 80.7% | growth [6]: 103% | growth [7]: 83.8% | growth [8]: 103% | growth [9]: 110% | growth [10]: 106%

C=C(C)[C@@H]1CC[C@]2(C(N)=O)CC[C@]3(C)[C@H](CC[C@@H]4[C@@]5(C)CCCNC(C)(C)[C@@H]5CC[C@]43C)[C@@H]12
growth [1]: 76.4% | growth [2]: 86.3% | growth [3]: 101% | growth [4]: 91.4% | growth [5]: 64% | growth [6]: 65.4% | growth [7]: 84.4% | growth [8]: 65% | growth [9]: 87.2% | growth [10]: 69.3%
